The results in this text go back to PubChem BioAssay (NCATS).

Structures are written as SMILES. Where “and” joins values, the source holds several entries; their conditions need not be identical. Equal values may be shown once.

This test can be described thus: qHTS profiling of the MIPE4 collection as inhibitors of Plasmodium falciparum (DD2) proliferation (Rep 2) (AID 743346). To be noted: P. falciparum Dd2 in erythrocytes, SYBR Green DNA, 72 h; at 28.5 µM unless noted. An excerpt:
Plasmodium falciparum is a virulent malarial parasite that kills 1-2 million people worldwide each year. Transmitted by mosquitoes, the sporozoite form of the parasite enters the blood stream to infect hepatocytes, where they become merozoites that infect red blood cells (erythrocytes). Within erythrocytes, merozoites begin a […] cycle of growth and division, after which the parasite is released to infect new red blood cells. Gametocytes, which form within erythrocytes as well, circulate in the bloodstream and are ingested by the mosquito, thereby completing the life cycle. To profile malarial isolates for differential chemical responses and to identify inhibitors of malarial growth, an assay that measures P. falciparum growth and replication within erythrocytes was employed. This assay uses a DNA binding fluorescent dye (SYBR Green) to detect parasite DNA following cell lysis. Because mature erythrocytes lack DNA, only Plasmodium-derived DNA is detected.
The SYBR Green viability assay was adapted from a method described previously (Plouffe et al., 2008). For screening 3 ul culture medium was dispensed into 1536 well black clear bottom plates (Aurora Biotechnologies) using a Multidrop Combi (Thermo Fisher Scientific Inc.), 23 nL compounds in DMSO were added by a pin tool (Kalypsys), and 5 ul of erythrocytes infected with P. falciparum (0.3% parasitemia, 2.5% hematocrit final concentration) were added. The plates were incubated at 37 C in a humidified incubator in 5% CO2 for 72 h, and 2 ul lysis buffer (20 mM Tris HCl, 10 mM EDTA, 0.16% saponin, 1.6% triton X, 10X SYBR Green I supplied as 10,000X […] by Invitrogen) was added to each well. The plates were mixed for 25 sec with gentle shaking and incubated overnight at room temperature in the dark. The following morning, fluorescence intensity at 485(14) nm excitation and 535(25) nm emission wavelengths was measured on an EnVision (Perkin Elmer) plate reader. Plate reads were normalized relative to the control inhibitor (0.29 uM artemisinin) and vehicle (DMSO) wells present on each plate and then corrected by an algorithm using vehicle-only control plates at the beginning and end of the compound plate stack.
With `CNC(=O)c1nn(C)c2c1C(C)(C)Cc1cnc(Nc3ccc(N4CCN(C)CC4)cc3)nc1-2`, the parasite growth, % of control (lower = inhibition) was 6.77%.
Then `CC(C)c1ccc(Cn2ccc3c4c(N)nc(NC5CC5)nc4ccc32)cc1`, with 15.1%.
Then `COc1ccc2c(OCc3nnc4ccc(-c5ccccc5)nn34)ccnc2c1`, with 67%.
Then `CN1CCN(c2ccc3nc(-c4c(N)c5c(F)cccc5[nH]c4=O)[nH]c3c2)CC1`, with 7.17%.
As for `O=c1[nH]c(=O)n(C2CCCO2)cc1F` (stereo not given), the parasite growth, % of control (lower = inhibition) is 110% [at 57.5 µM].
In the case of `CNC(=O)c1cc(Oc2ccc(NC(=O)Nc3cc(C(C)(C)C)nn3-c3ccc4ncccc4c3)c(F)c2)ccn1`, the parasite growth, % of control (lower = inhibition) is 10.2%.
Then `CC(C)c1cnn2c(NCc3ccccc3)cc(N[C@@H](CO)[C@H](O)CO)nc12`, with 21.4%.
`CN1c2cc(O)c(N=NC(N)=O)cc2CC1S(=O)(=O)O` (stereo not given): the parasite growth, % of control (lower = inhibition) is 19.7%.
Then `Cc1c(C)n(Cc2ccc(-c3ccccc3C(=O)O)cc2)c2ccc(C(=O)N[C@@H](C)c3ccc([N+](=O)[O-])cc3)cc12`, with 20.8%; and `O=C(C=Cc1cccnc1)NCCCCC1CCN(C(=O)c2ccccc2)CC1`, with 51%.
Then `Cn1c2ccccc2c2c3c(c4c5ccccc5n(CCC#N)c4c21)CNC3=O`, with 30.7%; and `C=C1C(=CC=C2CCCC3(C)[C@@H]([C@H](C)C=CC=CC(O)(CC)CC)CC[C@@H]23)C[C@@H](O)C[C@@H]1O` (stereo not given in full), with 12.7%; and `Cn1c(CNc2ccc(C(=N)N)cc2)nc2cc(C(=O)N(CCC(=O)O)c3ccccn3)ccc21`, with 86.3% [at 9.64 µM].
Then `Cc1ccc(C(N)=O)cc1Nc1nccc(-c2cn(C(C)C)c3cnccc23)n1`, with 7.77%; and `CC(C)c1nn(-c2c(Cl)cccc2Cl)c2nc(Cc3ccc(OCCO)cc3)[nH]c(=O)c12`, with 27.3%.
Consider `CC(O)C1C(=O)N2C(C(=O)O)=C(SC3CNC(C(=O)N(C)C)C3)C(C)C12` (stereo not given), for which the parasite growth, % of control (lower = inhibition) came to 82.6%.
Then `Cc1cc(Nc2cc(N3CCN(C)CC3)nc(Sc3ccc(NC(=O)C4CC4)cc3)n2)n[nH]1`, with 22.4%; and `O=C(C=Cc1cccc(S(=O)(=O)Nc2ccccc2)c1)NO`, with 18.3% [at 57.5 µM]; and `N#CCNC(=O)c1ccc(-c2ccnc(Nc3ccc(N4CCOCC4)cc3)n2)cc1`, with 13.1%.
Then `COc1cc(C(=O)N2CCC(N3CCN(C)CC3)CC2)ccc1Nc1ncc2c(n1)N(C)c1ccccc1C(=O)N2C`, with 19.7%; and `COc1c(N2C[C@@H]3CCCN[C@H]3C2)c(F)cc2c(=O)c(C(=O)O)cn(C3CC3)c12`, with 31.4% and 104%.
Then `CC1(O)CC(c2nc(-c3ccc4ccc(-c5ccccc5)nc4c3)c3c(N)nccn23)C1` (stereo not given), with 10.7%.
On to `CNC(=O)c1ccc(N2C(=S)N(c3cnc(C#N)c(C(F)(F)F)c3)C(=O)C23CCC3)cc1F`, for which the parasite growth, % of control (lower = inhibition) was 39%.
Then `CCc1c2c(nc3ccc(O)cc13)-c1cc3c(c(=O)n1C2)COC(=O)[C@]3(O)CC`, with 19.1%; and `O=C(O)CO.[NH2-].[NH2-].[Pt+2]`, with 83.9%; and `CCS(=O)(=O)c1cccc(-c2cc(C(=O)NC3CCN(C)CC3)c(C)c3[nH]c4ncc(C)cc4c23)c1`, with 15.1%.
Then `CC(C)Nc1cc(C(F)(F)F)cc2nc(NC(=O)c3cccnc3)nn12`, with 92.3%.
Consider `CC(C)CC(=O)Nc1n[nH]c2c1CN(C(=O)C1CCN(C)CC1)C2(C)C`, for which the parasite growth, % of control (lower = inhibition) amounted to 34.2%.
Then `C[C@@]12O[C@@H](C[C@]1(O)CO)n1c3ccccc3c3c4c(c5c6ccccc6n2c5c31)CNC4=O`, with 28.1%.
Then `CC(C)(C)OC(=O)Nc1ccc(-c2cc(C(=O)NCCCCCCC(=O)NO)no2)cc1`, with 12.7%.
As for `CC(C)C[C@H](NC(=O)CNC(=O)c1cc(Cl)ccc1Cl)B(O)O`, the parasite growth, % of control (lower = inhibition) came out at 7.79%.
Then `CC(C)c1cc(-c2n[nH]c(=O)n2-c2ccc3c(ccn3C)c2)c(O)cc1O`, with 8.97%; and `Cc1coc2c1C(=O)C(=O)c1c-2ccc2c1CCCC2(C)C`, with 26.2%; and `CN(C)CC(C)(C)CNc1nn2c(-c3ccccc3)nnc2cc1C1CCC1`, with 40.5%.
Then `NC1(Cc2ccc(Cl)cc2)CCN(c2ncnc3[nH]ccc23)CC1`, with 23.9%; and `CC(C)c1noc(N2CCC(COc3ccc(-c4ccc(S(C)(=O)=O)cc4)nc3)CC2)n1`, with 49.7%.
Then `COCCOc1ccc2c(c1)ncn2-c1ccc2cccc(N3CCC(N)CC3)c2n1`, with 13.1%.
For `CCOc1cc2ncc(C#N)c(Nc3ccc(F)c(Cl)c3)c2cc1NC(=O)C=CCN(C)C`, the parasite growth, % of control (lower = inhibition) is 9.55%.
Then `C[C@@H]1CN(CC(=O)Nc2ccc3c(c2)Cc2cccc(-c4cc(=O)cc(N5CCOCC5)o4)c2S3)C[C@H](C)O1`, with 9.57%.
Then `CN(C1CCc2c(c3ccccc3n2CC(=O)O)C1)S(=O)(=O)c1ccc(F)cc1` (stereo not given), with 19%.
